# PubChem BioAssay AID1159580 (chemical genetic matrix, 2015)
# In all, about 5,500 compounds went through this assay and about 2,000 (36%) were called active. Not shown: some 18% with an inconclusive outcome. Some of the results follow. Values without a mark were called inactive. Cut-off read from the data, not from the text of the source: active = normalized growth mostly below about 0.91 (no sharp cut-off); inconclusive = no clear call, values can overlap the other calls; inactive = mostly above about 0.92.
# Assay: chemical genetic growth profiling, strain panel (AID 1159580);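 note: tested at 20 µM; growth read once vehicle control cultures reached saturation at 30 °C; 1 = growth at the plate median or of vehicle wells; lower values mean less growth of the strain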
# Details: growth OD
# [1] = S. cerevisiae deletion strains, locus YAL013W, strain DEP1, hits give low values
# [2] = S. cerevisiae deletion strains, locus YBR229C, strain ROT2, hits give low values
# [3] = S. cerevisiae deletion strains, locus YCL061C, strain MRC1, hits give low values
# [4] = S. cerevisiae deletion strains, locus YDL101C, strain DUN1, hits give low values
# [5] = S. cerevisiae deletion strains, locus YDR150W, strain NUM1, hits give low values
# [6] = S. cerevisiae deletion strains, locus YEL061C, strain CIN8, hits give low values
# [7] = S. cerevisiae deletion strains, locus YGR078C, strain PAC10, hits give low values
# [8] = S. cerevisiae deletion strains, locus YHR030C, strain SLT2, hits give low values
# [9] = S. cerevisiae deletion strains, locus YHR087W, strain rtc3, hits give low values
# [10] = S. cerevisiae deletion strains, locus YJL187C, strain SWE1, hits give low values
# [11] = S. cerevisiae deletion strains, locus YJR043C, strain POL32, hits give low values
# [12] = S. cerevisiae deletion strains, locus YJR075W, strain HOC1, hits give low values
# [13] = S. cerevisiae deletion strains, locus YLR039C, strain RIC1, hits give low values
# [14] = S. cerevisiae deletion strains, locus YLR058C, strain SHM2 (second series), hits give low values
# [15] = S. cerevisiae deletion strains, locus YLR085C, strain ARP6, hits give low values
# [16] = S. cerevisiae deletion strains, locus YLR262C, strain YPT6, hits give low values
# [17] = S. cerevisiae deletion strains, locus YML094W, strain GIM5, hits give low values
# [18] = S. cerevisiae deletion strains, locus YMR219W, strain ESC1, hits give low values
# [19] = S. cerevisiae deletion strains, locus YMR263W, strain SAP30, hits give low values
# [20] = S. cerevisiae deletion strains, locus YNL153C, strain GIM3, hits give low values
# [21] = S. cerevisiae deletion strains, locus YNL298W, strain CLA4 (second series), hits give low values
# [22] = S. cerevisiae deletion strains, locus YNL322C, strain KRE1, hits give low values
# [23] = S. cerevisiae deletion strains, locus YNR030W, strain Alg12, hits give low values
# [24] = S. cerevisiae deletion strains, locus YOL006C, strain TOP1, hits give low values
# [25] = S. cerevisiae deletion strains, locus YPL055C, strain LGE1, hits give low values
# [26] = S. cerevisiae deletion strains, locus YPL241C, strain CIN2, hits give low values
# [27] = S. cerevisiae deletion strains, locus YPR135W, strain CTF4, hits give low values
# [28] = S. cerevisiae deletion strains, locus YNL128W, strain TEP1, hits give low values
# [29] = S. cerevisiae strains, strain wild type, hits give low values
smiles,measurement,setting,value
CCCn1c(=O)c(C#N)cn(-c2ccc(Cl)cc2)c1=O,normalized growth,[1],1.01
same,normalized growth,[2],0.986
same,normalized growth,[3],1.01
same,normalized growth,[4],0.991
same,normalized growth,[5],1.02
same,normalized growth,[6],0.97
same,normalized growth,[7],0.996
same,normalized growth,"S. cerevisiae deletion strains, locus YGR229C, strain SMI1, hits give low values",0.997
same,normalized growth,[8],0.937
same,normalized growth,[9],0.977
same,normalized growth,[10],0.93 (active)
same,normalized growth,[11],1.02
same,normalized growth,[12],1.01
same,normalized growth,[13],0.759 (active)
same,normalized growth,[14],0.986
same,normalized growth,[15],0.893
same,normalized growth,[16],0.821
same,normalized growth,[17],0.963
same,normalized growth,[18],0.99
same,normalized growth,[19],1
same,normalized growth,[20],1
same,normalized growth,[21],0.961
same,normalized growth,[22],0.979
same,normalized growth,[23],0.99
same,normalized growth,[24],0.924
same,normalized growth,[25],1.04
same,normalized growth,[26],0.982
same,normalized growth,[27],1.03
CC(C)n1cc(C#N)c(=O)n(Cc2ccccc2)c1=O,normalized growth,[1],0.992
same,normalized growth,[2],0.994
same,normalized growth,[3],0.991
same,normalized growth,[4],1.02
same,normalized growth,[5],0.923
same,normalized growth,[6],1
same,normalized growth,[7],0.991
same,normalized growth,[8],0.983
same,normalized growth,[9],0.989
same,normalized growth,[10],0.977
same,normalized growth,[12],0.999
same,normalized growth,[13],1.01
same,normalized growth,[14],1
same,normalized growth,[15],0.999
same,normalized growth,[16],1.04
same,normalized growth,[17],0.988
same,normalized growth,[18],1
same,normalized growth,[19],0.967
same,normalized growth,[28],0.994
same,normalized growth,[20],0.984
same,normalized growth,[21],1.05
same,normalized growth,[22],0.996
same,normalized growth,[23],1.01
same,normalized growth,[25],0.979
same,normalized growth,[26],1
same,normalized growth,[27],0.994
same,normalized growth,[29],1.01
CCOC(=O)Cn1c(=O)c(C#N)cn(C(C)C)c1=O,normalized growth,[1],1.01
same,normalized growth,[2],1.01
same,normalized growth,[3],0.993
same,normalized growth,[4],1.02
same,normalized growth,"S. cerevisiae deletion strains, locus YDL134C, strain PPH21, hits give low values",1.01
same,normalized growth,[5],1.02
same,normalized growth,[6],0.988
same,normalized growth,[7],1.01
same,normalized growth,[8],1.03
same,normalized growth,[9],1
same,normalized growth,[10],1
same,normalized growth,[11],0.998
same,normalized growth,[12],1.02
same,normalized growth,[13],1.02
same,normalized growth,[14],1.01
same,normalized growth,[15],0.976
same,normalized growth,[16],1.01
same,normalized growth,[17],1
same,normalized growth,[18],1.01
same,normalized growth,[19],1
same,normalized growth,[28],0.98
same,normalized growth,[20],1
same,normalized growth,[21],1.04
same,normalized growth,[22],1.01
same,normalized growth,[23],1.02
same,normalized growth,[24],1.03
same,normalized growth,[25],0.984
same,normalized growth,[26],1.02
same,normalized growth,[27],1.02
same,normalized growth,[29],1.01
